This passage reports Potency results from PubChem BioAssay (Tox21).

Inconclusive results are not listed. Entries that show only a call come without a potency. Activity calls are given as the source filed them. Calls follow the shape of the dose curve; as a rule, active = well fitted cell-killing curve with a large enough effect in the repeat runs; inconclusive = weak or mixed curves; inactive = no such curve, though single readings can be large or run the other way.
Potency is read from the fitted curve at half-maximal effect.

A short description of this assay: qHTS assay to identify small molecule antagonists of the peroxisome proliferator-activated receptor delta (PPARd) signaling pathway - cell viability counter screen (AID 743213). Also: nearly all actives have a fitted effect of over 50% in size. The conditions noted are these: PPARd-bla HEK293H viability, CellTiter-Glo luminescence, 17 h; series mostly up to 62 µM. The source says: U.S. Tox21 Program National Center for Advancing Translational Sciences [NCATS] NIH Chemical Genomics Center [NCGC] U.S. Environmental Protection Agency [EPA] National Institutes of Environmental Health Sciences [NIEHS] National Toxicology Program [NTP] U.S. Food and Drug Administration [FDA] Tox21 Assay Overview: The peroxisome proliferator-activated receptors (PPARs) are lipid-activated transcription factors of the nuclear receptor superfamily with three distinct subtypes namely PPAR alpha, PPAR delta (PPARd) and PPAR gamma. All these subtypes heterodimerizes with Retinoid X receptor (RXR) and have different physiological functions. […] To identify the compounds that inhibit PPAR-delta signaling, GeneBLAzer PPAR delta UAS-bla HEK293H cell line (Invitrogen, Carlsbad, CA, USA) containing a beta-lactamase reporter gene under the control of an Upstream Activator Sequence (UAS) was used to screen the Tox21 compound library. The cytotoxicity of the Tox21 compound library against the PPARd-bla cell line was tested in parallel by measuring the cell viability using CellTiter-Glo assay (Promega, Madison, WI) in the same wells.
Tox21 Assay Protocol Summary: PPARd-bla cells were dispensed at 3000 cells/5uL/well in 1536-well black wall/clear bottom plates using a Multidrop Combi (Thermo Fisher Scientific, Waltham, MA) dispenser. After the assay plates were incubated at 37 C and 5% CO2 for 5 h, 23 nL of compounds dissolved in DMSO, positive controls or DMSO only was transferred to the assay plate by a Pintool station (Kalypsys, San Diego, CA), followed by addition of 1ul L165041 (300 nM, final concentration in the wells). The assay plates were incubated at 37 C for 17 h, and then 1 uL of LiveBLAzerTM B/G FRET substrate was added using a Bioraptr Flying Reagent Dispenser (FRD) workstation (Beckman Coulter, Indianapolis, IN, USA). The assay plates were incubated at room temperature for 2 h and fluorescence intensity was measured by an Envision plate reader (PerkinElmer, Shelton, CT). For cell viability readout that measures cytotoxicity, 3 ul/well of CellTiter-Glo reagent was added into the assay plates using a Bioraptr FRD. After 30 min incubation at room temperature, the luminescence intensity in the plates was measured using a ViewLux plate reader (PerkinElmer).
A general note: qHTS replaces the single test concentration by a dilution series.
`C[C@]12C/C(=C/O)C(=O)C[C@@H]1CC[C@@H]1[C@@H]2CC[C@@]2(C)[C@H]1CC[C@]2(C)O`: the Potency result is “inactive”.
Consider `COP(=O)(OC)O/C(=C\Cl)c1cc(Cl)c(Cl)cc1Cl`, for which the Potency result is “inactive”.
`CC[C@]1(O)CC[C@H]2[C@@H]3CCC4=CCCC[C@@H]4[C@H]3CC[C@@]21C`: the Potency entry was “inactive”.
For the compound `CCCCn1cc[n+](C)c1` (tested in a mixture with another compound), the Potency entry is “inactive”.
The value for `CC1(C)[C@H](/C=C2\CCSC2=O)[C@@H]1C(=O)OCc1coc(Cc2ccccc2)c1` was “inactive”; that for `Nc1nc(N)c(N)c(N)n1` was “inactive”.
In the case of `CNC(=O)/C=C(\C)OP(=O)(OC)OC`, the Potency result is “inactive”.
Consider `CC1CCCC1`, for which the Potency entry was “inactive”.
The value for `Clc1ccc(C2(Cn3cncn3)OCCO2)c(Cl)c1` was “inactive”; that for `BrCC(Br)(Br)Br` was “inactive”; that for `C=CC(=O)[O][Sn]([CH2]CCC)([CH2]CCC)[CH2]CCC` was 3.47 µM (active).
Take `C[C@]12CC[C@H]3[C@@H](CCC4=CC(=O)CC[C@@H]43)[C@@H]1CC[C@@H]2OC(=O)CCc1ccco1`: the Potency is 29.8 µM (active).
On to `O=NN(CCO)CCO`, for which the Potency result is “inactive”.
For the compound `S=C=Nc1ccccc1`, the Potency entry is “inactive”.
With `CC(=O)[O][Sn]([c]1ccccc1)([c]1ccccc1)[c]1ccccc1`, the Potency is 0.275 µM (active).
With `CN/C(=N\[N+](=O)[O-])NCc1cnc(Cl)s1`, the Potency entry is “inactive”.
In the case of `O=C1C(Cl)=C(Cl)C(=O)C(Cl)=C1Cl`, the Potency was 13.8 µM (active).
Regarding `CC(=O)C(Cl)C(=O)N(C)C` (stereo not given), the Potency entry is “inactive”.
For `O=C1C[C@@H]2OCC=C3CN4CC[C@]56c7ccccc7N1[C@H]5[C@H]2[C@H]3C[C@H]46`, the Potency entry is “inactive”.
`S=C=NCCc1ccccc1`: the Potency entry is “inactive”.
Consider `C1=CCC=C1`, for which the Potency result is “inactive”.
With `Cc1cnc2c(C(=O)O)c(Cl)ccc2c1`, the Potency result is “inactive”.
The value for `[C-]1=CC=CC1.[Cl][Zr+2][Cl].c1cc[cH-]c1` was “inactive”; that for `CNC(=O)Oc1cc(C)cc(C(C)C)c1` was “inactive”; that for `ClCBr` was “inactive”.
The value for `O=C(Nc1ccc(F)cc1F)c1cccnc1Oc1cccc(C(F)(F)F)c1` was “inactive”; that for `COC(=O)/C=C(\C)OP(=O)(OC)OC` was “inactive”; that for `CN=C=O` was “inactive”.
For the compound `Nc1ccccc1-c1ccccc1`, the Potency entry is “inactive”.
As for `C=CCOC(=O)c1ccccc1N`, the Potency entry was “inactive”.
With `Brc1ccc(Oc2ccc(Br)cc2Br)c(Br)c1`, the Potency result is “inactive”.
In the case of `O=c1[nH]c2cc(Cl)ccc2n1C1CCNCC1`, the Potency entry is “inactive”.
As for `O=S(=O)(O)F`, the Potency result is “inactive”.
For the compound `[O]=[Cr][O][Cr]=[O]`, the Potency entry was “inactive”.
The value for `CCCCN(CCCC)C(=S)[S-].CCCCN(CCCC)C(=S)[S-].[Ni+2]` was “inactive”; that for `N#Cc1c2ccccc2cc2ccccc12` was “inactive”; that for `c1ccc(Nc2ccc(Nc3ccccc3)cc2)cc1` was “inactive”.
For `N#CCCl`, the Potency entry is “inactive”.
On to `CC(Cc1ccc2c(c1)OCO2)NO` (stereo not given), for which the Potency result was “inactive”.
With `CCN(CC)C(=O)N[C@@H]1C=C2c3cccc4[nH]cc(c34)C[C@@H]2N(C)C1`, the Potency entry was “inactive”.
